From PubChem
Hits are enriched below; roughly 3.2% of the tested compounds scored in any of these assays.
ALOX15 inhib: qHTS Assay for Inhibitors of 15-hLO (15-human lipoxygenase); purified 15hLO-1, xylenol orange hydroperoxide absorbance; Potency, µM (titrated, usually from 57.1 µM), usual class: inhibitors; hit rate 1.4% among 74,000; note: nearly all actives have a fitted effect of over 55% in size
Target sequence (P16050 whole entry, looked up): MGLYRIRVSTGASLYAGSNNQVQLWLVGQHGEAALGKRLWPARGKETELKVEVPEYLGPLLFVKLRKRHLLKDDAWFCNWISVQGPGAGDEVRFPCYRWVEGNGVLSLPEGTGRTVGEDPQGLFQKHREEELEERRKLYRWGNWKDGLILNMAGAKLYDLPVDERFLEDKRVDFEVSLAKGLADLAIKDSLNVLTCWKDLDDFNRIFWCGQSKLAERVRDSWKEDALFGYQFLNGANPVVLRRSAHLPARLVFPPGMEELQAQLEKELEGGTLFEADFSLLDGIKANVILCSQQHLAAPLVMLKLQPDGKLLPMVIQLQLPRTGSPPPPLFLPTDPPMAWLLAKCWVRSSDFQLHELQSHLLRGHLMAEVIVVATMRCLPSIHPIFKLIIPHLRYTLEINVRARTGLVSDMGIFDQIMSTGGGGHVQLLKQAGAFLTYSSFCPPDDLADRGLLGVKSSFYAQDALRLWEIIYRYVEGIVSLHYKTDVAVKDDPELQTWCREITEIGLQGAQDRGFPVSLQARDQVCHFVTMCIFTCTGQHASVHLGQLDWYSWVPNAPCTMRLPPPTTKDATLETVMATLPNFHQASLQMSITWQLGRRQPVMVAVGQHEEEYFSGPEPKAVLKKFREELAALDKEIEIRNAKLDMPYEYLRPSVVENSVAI
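Compounds were preincubated 15 min at room temperature with 40 nM purified human enzyme (25 mM Hepes pH 7.5, 0.01% Triton X-100); 50 uM arachidonic acid reacted 6 min. Fe-xylenol orange detection, 30 min, absorbance ratio 573/405 nm.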
ERK AVP block: qHTS Assay for Inhibitors of the ERK Signaling Pathway using a Homogeneous Screening Assay; AID 995, 2007; Potency, µM (highest dose often 57.5 µM), actives largely listed as inhibitors; HEK293-V1b, vasopressin-stimulated pERK AlphaScreen; hit rate 0.99% among 72,000; note: nearly all actives have a fitted effect of over 55% in size
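Overnight-seeded V1b-HEK293 cells in 1% FBS got compound, then vasopressin (25 nM final, 5 min, 37C), then lysis buffer. AlphaScreen detection of phospho-ERK; activity normalized to basal and full-stimulation controls.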
CRE Fsk mod: Cell signaling CRE-BLA (Fsk stim); Potency, µM (top dose mostly 38.2 µM), actives largely listed as activators; CHO CRE-bla reporter (cAMP response element driving beta-lactamase), forskolin EC10, beta-lactamase ratio; AID 662, 2007; hit rate 2.5% among 71,000; active = well fitted activation curve with a large enough effect in the signal ratio, with a control signal flat, not every such curve was filed as active; inconclusive = small, poorly fitted or top-dose-only effect, or effect the other way, or a change in a side signal; the % refers to the signal ratio
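CRE-bla CHO cells stimulated with EC10 NKH 477 (water-soluble forskolin) and compound titrations, 3 h at 37C; beta-lactamase read with CCF4 after 2 h at room temperature. Activity from 460/530 nm emission ratio, AC50 values for positive or negative modulation.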
15-hLO-2 inh: qHTS Assay for Inhibitors of 15-hLO-2 (15-human lipoxygenase 2). hit rate 0.56% among 110,000. Potency, µM (doses to about 57.1 µM), actives largely listed as inhibitors. purified 15hLO-2, xylenol orange hydroperoxide absorbance. Polyunsaturated fatty acid lipoxygenase ALOX15B (Homo sapiens), O15296; note: nearly all actives have a fitted effect of over 60% in size
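Purified human 15hLO-2 (50 nM) preincubated 15 min with compound, then 45 uM arachidonic acid for 90 min at RT in 25 mM Hepes pH 7.5, 0.01% Triton X-100. Hydroperoxide detected by Fe-xylenol orange; 573/405 nm absorbance ratio.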
Large screens that a line does not name were inactive. Unless noted, calls come from the whole dose curve; as a rule, active = well fitted inhibition curve with a large enough effect; inconclusive = small, poorly fitted or top-dose-only effect; inactive = no such curve, though single readings can be large or run the other way.

Cc1ccc(NC(=O)C2CCN(S(=O)(=O)c3cccc4cccnc34)CC2)nc1	ALOX15 inhib inconclusive, ERK AVP block 32µM
COc1cc(OC)c(Nc2cc(C)nc3nc(C)nn23)cc1Cl	CRE Fsk mod 7.9µM
Cc1ccc(C(=O)NC(=S)Nc2ccccc2C(F)(F)F)cc1C	15-hLO-2 inh 25µM (no result: ALOX15 inhib, ERK AVP block, CRE Fsk mod)
COCC(=O)N1CCC[C@@]2(CCN(C(=O)Nc3ccc(OC)cc3)C2)C1	none
CN(C)c1ncnc2ccc(-c3cccc(NS(C)(=O)=O)c3)cc12	ERK AVP block inconclusive, CRE Fsk mod 10µM
CCCC1OC2CC3C4CCC5=CC(=O)C=CC5(C)C4C(O)CC3(C)[C@]2(C(=O)CO)O1 (some centres not stated)	none (no result: CRE Fsk mod)
Clc1ccccc1-c1nnc2sc(-c3ccncc3)nn12	none (no result: ERK AVP block)
COc1ccc2[nH]cc(CCNc3ncncc3-c3ccc(C(=O)N(C)C)cc3)c2c1	none
O=S(=O)(Nc1ccc(Cl)cc1Cl)c1cc(Cl)ccc1Cl	none (no result: ERK AVP block, CRE Fsk mod, 15-hLO-2 inh)
COc1ccccc1NC(=O)c1cc2ccc(O)cc2o/c1=N\O	ERK AVP block 32µM, CRE Fsk mod 10µM
O=C(C1CCN(S(=O)(=O)c2cccc3cccnc23)CC1)N1CCN(c2ccccn2)CC1	CRE Fsk mod inconclusive
COCCn1c(=O)c(-c2ccc(OC)cc2)nc2cnc(Nc3ccccc3)nc21	CRE Fsk mod 0.32µM
O=C(NC(=S)Nc1ccc(N2CCOCC2)c(Cl)c1)C(c1ccccc1)c1ccccc1	15-hLO-2 inh 13µM (no result: ALOX15 inhib, ERK AVP block, CRE Fsk mod)
N[C@@H](Cn1ccc(=O)n(Cc2ccccc2C(=O)O)c1=O)C(=O)O	ALOX15 inhib inconclusive
CC(C)CCn1c(Sc2nc3ccccc3s2)nc2c1c(=O)[nH]c(=O)n2C	CRE Fsk mod 10µM
COC(=O)c1ccc(OCC2c3cc(OC)c(OC)cc3CCN2C(=O)c2ccco2)cc1 (configuration not stated)	ERK AVP block inconclusive, CRE Fsk mod 1.6µM
Cc1cccc(NC(=O)C2CCN(S(=O)(=O)c3cccc4cccnc34)CC2)n1	ERK AVP block 10µM
CCOC(=O)OCC1C=C[C@H](c2cc(-c3ccccc3)ccc2O)C(c2ccc(C(C)=O)cc2)O1 (some centres not stated)	none (no result: CRE Fsk mod, 15-hLO-2 inh)
COc1cccc2oc(SC)cc(=O)c12	none (no result: ALOX15 inhib, ERK AVP block, CRE Fsk mod)
CN1CCN(c2ccnc(-c3cccnc3)n2)CC1	none
NCCNc1cccc2ccccc12	none
COC(=O)c1ccc(CC(=O)c2ccc(O)cc2O)o1	15-hLO-2 inh inconclusive (no result: ERK AVP block, CRE Fsk mod)
COc1cccc(NC(=O)/C=C\c2ccc(Cl)cc2)c1	ERK AVP block 32µM, CRE Fsk mod inconclusive
CCc1ccc(O)c(N=Cc2ccccc2O)c1	ALOX15 inhib inconclusive, 15-hLO-2 inh 16µM
c1ccc(N2CCN(c3ncnc4c3oc3ccccc34)CC2)cc1	ERK AVP block 31.6µM, CRE Fsk mod inconclusive
O=c1cnc2cncnc2n1Cc1ccccc1Cl	CRE Fsk mod inconclusive
CC(Oc1ccc(Cl)cc1Cl)C(=O)NC1=NN(c2ccccc2)C(=O)C1 (configuration not stated)	15-hLO-2 inh 7.9µM (no result: ALOX15 inhib, ERK AVP block, CRE Fsk mod)
CNNCc1ccc(C(=O)NC(C)C)cc1	ALOX15 inhib 7.9µM
Cc1cc(C)cc([N+](=O)[O-])c1	none
COc1cccc(C(=O)NCC(c2cccnc2)N2CCN(c3ccccc3OC)CC2)c1 (configuration not stated)	ALOX15 inhib 13µM, CRE Fsk mod inconclusive (no result: ERK AVP block, 15-hLO-2 inh)
CCSc1sccc1C1C(C#N)=C(N)N(c2cccnc2)C2=C1C(=O)CCC2 (configuration not stated)	ALOX15 inhib inconclusive, ERK AVP block 32µM
O=C(O)CNC(=O)c1ccc(CO)o1	none
Cc1ccccc1-n1nc2c(c1NC(=O)c1cc3ccccc3oc1=O)CS(=O)C2 (configuration not stated)	CRE Fsk mod 2.5µM
CCN1C(=O)/C(=C/N(C)c2ccccc2)OC1=S	ALOX15 inhib 7.9µM
COc1ccc2c(Cl)cc(NC(=S)Nc3ccccc3)nc2c1	none
Cc1nc(N2CCN(Cc3ccc4c(c3)OCO4)CC2)c2oc3ccccc3c2n1	ERK AVP block inconclusive, CRE Fsk mod 10µM (no result: 15-hLO-2 inh)
CN(C)c1ccc(-c2nn3c(-c4ccncc4)nnc3s2)cc1	none (no result: 15-hLO-2 inh)
CCOC(=O)CNC(=O)CSc1ncnc2c1cnn2-c1ccc(C)cc1	ERK AVP block 7.9µM
O=C1NC(c2cccs2)Nc2sc3c(c21)CCCC3 (configuration not stated)	ALOX15 inhib 25.1µM, ERK AVP block inconclusive, CRE Fsk mod inconclusive
COC(=O)[C@@]1(Cc2ccc(OC)cc2)[C@H]2c3cc(C(=O)N(C)C)n(C)c3C[C@H]2CN1C(=O)c1ccccc1	CRE Fsk mod inconclusive (no result: ALOX15 inhib)
C=CCOC(=O)C(C(C)=O)C(NC(=O)OC)c1ccco1 (configuration not stated)	none (no result: CRE Fsk mod, 15-hLO-2 inh)
O=C(C1CCN(S(=O)(=O)c2cccc3cccnc23)CC1)N1CCN(c2ccc(Cl)cc2)CC1	ALOX15 inhib inconclusive, ERK AVP block 7.9µM
Cc1ccccc1Cn1cnc2c(cnn2C(C)(C)C)c1=O	CRE Fsk mod 13µM
COc1ccccc1-n1c(=O)oc2ccc(Cl)cc2c1=O	ERK AVP block 20µM
COc1ccc(-c2nnc3ccc(SC(C(C)=O)C(C)=O)nn23)cc1OC	ALOX15 inhib inconclusive, CRE Fsk mod 6.3µM
CC1=NOC(=O)/C1=C\c1ccc(-c2cccc(Cl)c2)o1	15-hLO-2 inh 2.5µM (no result: ALOX15 inhib, ERK AVP block, CRE Fsk mod)
CCOC(=O)N1CCC(NC(=O)c2cc3c(-c4ccc(OC)c(OC)c4)nn(C)c3s2)CC1	CRE Fsk mod inconclusive
CCOc1cccc(C(=O)c2ccc(O)c(O)c2O)c1	ALOX15 inhib 13µM, 15-hLO-2 inh inconclusive (no result: CRE Fsk mod)
CC(C)Nc1nc(NC(C)C)nc(N(C)C#N)n1	CRE Fsk mod 13µM
COC(=O)c1c(NC(=O)Cc2cccs2)sc(C)c1C	ALOX15 inhib inconclusive (no result: ERK AVP block, CRE Fsk mod)
N#Cc1nc(-c2ccc(F)cc2)oc1NCc1cccc2c1OCO2	ALOX15 inhib 13µM, ERK AVP block 7.9µM, CRE Fsk mod 10µM (no result: 15-hLO-2 inh)
O=[N+]([O-])c1ccc(CSCc2ccc(Cl)cc2)cc1	none
C=CCN1C(=O)/C(=C2/Sc3ccccc3N2C)SC1=Nc1c(C)n[nH]c1C	CRE Fsk mod 1.6µM
Cc1cnc(CNc2ncnc3ccc(-c4cccc(NS(C)(=O)=O)c4)cc23)cn1	none
C/C=C/c1ccc(OCCCCN2C(=O)NC(C)(C)C2=O)c(OC)c1	ERK AVP block 20µM, CRE Fsk mod inconclusive
Cc1cc(N2CCN(C)CC2)nc2ccc(NC(=O)c3ccc(Br)o3)cc12	none
COc1ccc(-c2nnc(-c3cccnc3)o2)cc1OC	ERK AVP block inconclusive, CRE Fsk mod 10µM
COc1ccc(CNc2ncncc2-c2ccc3c(c2)OCO3)c(OC)c1	ERK AVP block inconclusive, CRE Fsk mod 3.2µM
Cc1ccc(Nc2ncc3c(n2)CC(c2ccco2)CC3=O)c(C)c1 (configuration not stated)	ALOX15 inhib 20µM, ERK AVP block inconclusive
